Inconclusive results are not listed. Entries that show only a call come without a potency. Unmarked numbers belong to inactive results. Active and inactive are the calls of the source. Calls follow the shape of the dose curve; as a rule, active = well fitted inhibition curve with a large enough effect; inconclusive = small, poorly fitted or top-dose-only effect; inactive = no such curve, though single readings can be large or run the other way.
Potency is read from the fitted curve at half-maximal effect.

The assay relates to Zika virus NS2B-NS3 protease (unlinked complex). The experiment in a line: Primary screen GU Rhodamine qHTS for Zika virus inhibitors: Unlinked NS2B-NS3 protease assay (AID 1347159). Also: nearly all actives have a fitted effect of over 60% in size. Conditions: Recombinant ZIKV NS2B-NS3 protease, Rhodamine110 substrate fluorescence; series mostly up to 107 µM. An excerpt:
Avindra Nath, Ph.D., National Institute of Neurological Disorders and Stroke (NINDS), Bethesda, MD
Radhakrishnan Padmanabhan, Ph.D., Georgetown University (GU), Washington D.C.
Zika Virus causes congenital defects, including microcephaly and is associated with Guillain-Barre syndrome, eningoencephalitis and myelitis in infected adult. […] Using a target-based approach, we hope to establish a screening paradigm to uncover novel, cell-active NS2B-NS3 protease (Zika Virus) specific inhibitors from NCATS' collection of small molecules using qHTS.
Four assay panel was created to identify potential Zika Virus inhibitors. Namely, (1) GU unlinked NS2B-NS3 AMC tagged protease qHTS, (2) GU unlinked NS2B-NS3 Rhodamine tagged protease qHTS, (3) NINDS linked NS2B-NS3 AMC tagged protease qHTS, (4) NINDS linked NS2B-NS3 Rhodamine tagged protease qHTS. Active compounds were re-acquired and re-screened to confirm inhibition. Inhibitors were further screened against various confirmatory and counterscreens in dose response format.
Early Translation Branch (ETB)
National Center for Advancing Translational Sciences (NCATS), Rockville, MD
National Institute of Health (NIH), Bethesda, Maryland
Padmanabhan lab provided the NS2B hydrophilic domain and NS3 protease domain in a noncovalent complex used for the unlinked assay. Control compound aprotinin is obtained from Thermo Scientific (#78432; Waltham, Massachusetts). Rhodamine110 substrate ([N-Cbz]-Nle-Lys-Arg-Arg-Rhod110-Arg-Arg-Lys-Nle-[N-Cbz]) was purchased from either Genscript or Bachem.
1536-well Protease (Rhodamine110 Substrate) Assay:
Briefly, 3 microL of enzyme (25 nM final concentration), in assay buffer (10 mM Tris-HCl pH 8.0 with 0.01% Tween 20) were dispensed into a 1,536-well solid-bottom black plate (Greiner Bio One, Monroe, NC). Twenty-three nL of compounds (final concentration range 7.28 nM to 114 microM) or control Aprotinin (final concentration range 3.47 nM to 114 microM) were transferred via Wako Pin-tool (Wako Automation, Richmond, VA). Samples were incubated (room temperature, protected from light) for 15 minutes followed by a 1 microL Rhodamine110 substrate addition (1.5 microM final concentration). Plates were then immediately read on a ViewLux High-throughput CCD imager (PerkinElmer, Waltham, MA) equipped with FITC fluorescence optics (480(20) nm excitation, 540(25) nm emission), then incubated (room temperature, protected from light) for 15 minutes (~15% conversion). The change in fluorescence intensity over the 15-minute reaction period was normalized against no-inhibitor and no-enzyme controls and the resulting percent inhibition data were fitted to a 4-parameter Hill equation. Aprotinin was used as intraplate control.
For `C=C1[C@H](OC(C)=O)[C@H]2[C@@H](OC(C)=O)[C@](C)(OC(C)=O)C[C@]2(OC(C)=O)C(=O)[C@H](C)/C=C/C(C)(C)C(=O)[C@H](OC(=O)C(C)CC)[C@H]1OC(C)=O` (stereo not given in full), the Potency result is “inactive”.

As for `C/C=C(\C)C(=O)O[C@H]1[C@@H](O[C@]2(COC(=O)CC(C)C)O[C@H](COC(=O)C(C)CC)[C@@H](OC(C)=O)[C@@H]2O)O[C@H](COC(C)=O)[C@@H](O)[C@@H]1O` (stereo not given in full), the Potency result is “inactive”.

As for `C=CC/C=C\C/C=C\CCCCCCCc1cccc(O)c1C(=O)O`, the Potency is 8.91 µM (active).

For `CC(=O)O[C@@H]1C[C@@H](OC(C)=O)C(C)(C)/C=C/[C@H](C)[C@H](OC(C)=O)[C@@]2(O)C[C@H](C)[C@H](OC(=O)c3ccccc3)[C@@H]2/C=C/1C`, the Potency result was “inactive”.

For the molecule `CC1(C)CC[C@@]2(C(=O)O[C@@H]3O[C@H](CO)[C@@H](O)[C@H](O)[C@H]3O)C(C1)C1=CCC3[C@@]4(C)CC[C@@H](O[C@@H]5O[C@H](C(=O)O)[C@@H](O[C@@H]6OC[C@@H](O)[C@H](O)[C@H]6O)[C@H](O[C@@H]6OC[C@](O)(CO)[C@H]6O)[C@H]5O)C(C)(C)C4CC[C@@]3(C)[C@]1(C)C[C@H]2O` (stereo not given in full), the Potency entry is “inactive”.

Consider `COC1CC(O[C@H]2CC[C@@]3(C)C(=CC[C@]4(O)C3[C@H](OC(C)=O)[C@@H](OC(=O)c3ccccc3)[C@]3(C)[C@@H](C(C)=O)CC[C@@]34O)C2)OC(C)C1OC1CC(OC)C(OC2CC(OC)C(OC3OC(C)C(OC4OC(CO)C(O)C(O)C4O)C(OC)C3O)C(C)O2)C(C)O1` (stereo not given in full), for which the activity change, negative = inhibition is 25.7% [at 19.1 µM].

Turning to `O=C1CC2(CCCC2)[C@H](O)C(=O)N1CCCCN1CCN(c2ncccn2)CC1`, the Potency entry was “inactive”.

As to `OC[C@H]1O[C@@H](OC(CCCCc2ccc(O)cc2)CCc2ccc(O)cc2)[C@H](O)[C@@H](O)[C@@H]1O` (stereo not given in full), the Potency entry is “inactive”.

As for `COC(=O)[C@@]1(c2ccc(C)cc2)C[C@H]1CN1CCC(O)(c2ccccc2)CC1`, the Potency entry was “inactive”.

Regarding `CC12CCC3c4ccc(O)cc4CCC3C1CC(OC1OC(C(=O)O)C(O)C(O)C1O)C2O` (stereo not given), the Potency entry was “inactive”.

On to `CCCCc1nc2cc(/C=C/C(=O)NO)ccc2n1CCN(CC)CC`, for which the Potency entry was “inactive”.

Consider `CS(=O)(=O)N1CCC(NC(=O)c2[nH]ncc2NC(=O)c2c(Cl)cccc2Cl)CC1`, for which the Potency entry is “inactive”.

For the molecule `CCC(C)C(=O)OC1CC(O)C23C4OCC5(C(O)CC2C1(C)C(O)O4)C3C(=O)C(O)C1(C)C(O)(c2ccoc2)CC2OC251` (stereo not given), the Potency result was “inactive”.

Turning to `C/C=C1\[C@H](O[C@@H]2O[C@H](CO)[C@@H](O)[C@H](O)[C@H]2O)OC=C2C(=O)OCCc3ccc(O)c(c3)Oc3ccc(cc3)CCOC(=O)C[C@H]21`, the Potency entry was “inactive”.

As for `COC1CC(OC2CCC3(C)C(=CCC4C3C(OC(C)=O)C(OC(=O)/C=C/c3ccccc3)C3(C)C(C(C)O)CCC43O)C2)OC(C)C1OC1CC(OC)C(OC2OC(C)C(OC3OC(CO)C(O)C(O)C3O)C(OC)C2O)C(C)O1` (stereo not given), the activity change, negative = inhibition is 0.295% [at 19.1 µM].

With `COc1ccc(-c2ccc(-c3cn(C(=O)N4CCCCC4c4ccccc4)nn3)cc2)cc1` (stereo not given), the Potency result is “inactive”.

Consider `CC(=O)c1cc2c(cc1O)OC(C)(C)C=C2`, for which the Potency result was “inactive”.

For `CC(C)S(=O)(=O)N[C@H]1CCOC[C@@H]1c1ccc(-c2ccc(C#N)s2)cc1`, the Potency entry is “inactive”.

With `O=S(=O)(NCC1CC1)c1ccc(Nc2nccc(N3CCCc4cc(O)ccc43)n2)cc1`, the Potency is 39.8 µM (active).

In the case of `CC(C)C(C(=O)N(C)C(C)C(N)=O)N(C)C(=O)C1CCCN1C(=O)/C=C/C=C/C(O)C(C)O` (stereo not given), the Potency result is “inactive”.

Turning to `CC1COC(Nc2ccc3ncnc(Nc4ccc(OCc5nccs5)c(Cl)c4)c3c2)=N1` (stereo not given), the Potency entry was “inactive”.

Take `CC1(C)CC[C@]2(C(=O)O[C@@H]3O[C@H](CO)[C@@H](O)[C@H](O)[C@H]3O)CC[C@]3(C)C(=CCC4[C@@]5(C)C[C@@H](O)[C@H](O)C(C)(C)C5[C@H](O)C[C@]43C)[C@@H]2[C@@H]1O` (stereo not given in full): the Potency result was “inactive”.

For the molecule `CCC(=O)O[C@H]1C(C)(C)[C@H]([C@@H](O)C(=O)OC)[C@]2(C)C(=O)[C@@]1(O)[C@H]1O[C@]13C1CC(=O)O[C@@H](c4ccoc4)[C@]1(C)CCC32` (stereo not given in full), the Potency entry is “inactive”.

Take `c1ccc(N2CCN(CCc3nn[nH]n3)CC2)cc1`: the Potency entry is “inactive”.

`CNC(=O)c1ccccc1Nc1nc(Nc2ccc(N3CCNCC3)cc2)ncc1Cl`: the Potency result was “inactive”.

For `Cc1cnc(NC(=O)Nc2cc(Br)c(C)cc2OCC2CNCCO2)cn1` (stereo not given), the Potency result was “inactive”.

On to `Nc1nccn2c(C3CCC(C(=O)O)CC3)nc(-c3cc4cccc(Cl)c4[nH]3)c12` (stereo not given), for which the Potency was 25.1 µM (active).

Turning to `C=C[C@H]1CN2CC[C@H]1C[C@@H]2C(O)c1ccnc2ccc(OC)cc12` (stereo not given in full), the Potency result is “inactive”.

For `CC(C)[C@@H]1C(=O)N(S(C)(=O)=O)[C@@H]2CCN(C(=O)/C=C/CN3CCCCC3)[C@H]21`, the Potency result is “inactive”.

On to `CO[C@H]1O[C@@H]2O[C@]3(C)CC[C@H]4[C@H](C)CC[C@@H]([C@H]1C)[C@@]24OO3`, for which the Potency result was “inactive”.

Turning to `CC1OC(OC2C(CO)OC(OCC3OC(OC(=O)C45CCC(C)(C)CC4C4=CCC6C7(C)CCC(OC8OC(CO)C(O)C(OC9OC(CO)C(O)C(O)C9O)C8O)C(C)(C)C7CCC6(C)C4(C)CC5)C(O)C(O)C3O)C(O)C2O)C(O)C(O)C1OC1OC(CO)C(O)C(O)C1O` (stereo not given), the activity change, negative = inhibition is 10.6% [at 19.1 µM].

For `C[C@@H]1O[C@@H](O[C@H]2[C@H](OC(=O)[C@]34CCC(C)(C)C[C@H]3C3=CCC5[C@@]6(C)C[C@H](O)[C@H](O[C@@H]7O[C@H](CO)[C@@H](O)[C@H](O)[C@H]7O)[C@@](C)(CO)C6[C@H](O)C[C@@]5(C)[C@]3(C)C[C@H]4O)OC[C@H](O)[C@@H]2O)[C@H](O)[C@H](O)[C@H]1O[C@@H]1OC[C@@H](O)[C@H](O[C@H]2OC[C@](O)(CO)[C@H]2O)[C@H]1O` (stereo not given in full), the activity change, negative = inhibition was 7.01% [at 19.1 µM].

Regarding `CC(C)=CCC/C(C)=C/Cc1ccc(O)c(C2OC(=O)c3cc(C(=O)O)cc(O)c32)c1O` (stereo not given), the Potency was 2.24 µM (active).

As for `CCn1cc(NC(=S)Nc2cc(Cl)ccc2OC)c(C(N)=O)n1`, the Potency result is “inactive”.

On to `CC[C@H](CO)Nc1nc(NCc2ccc(-c3ccccn3)cc2)c2ncn(C(C)C)c2n1`, for which the Potency result was “inactive”.

`C=C(C)C1CCC2(C(=O)O[C@@H]3O[C@H](CO[C@@H]4O[C@H](CO)[C@@H](O)[C@H](O)[C@H]4O)[C@@H](O)[C@H](O[C@@H]4O[C@@H](C)[C@H](O)[C@@H](O)[C@H]4O)[C@H]3O)CCC3(C(=O)O)C(CCC4C5(C)CCC(O)C(C)(C)C5CCC43C)C12` (stereo not given in full): the Potency result is “inactive”.

On to `CCCCNc1ncc2c(-c3ccc(F)cc3)nn(CC3CCC(N)CC3)c2n1` (stereo not given), for which the Potency entry was “inactive”.

`C/C=C(/COC(=O)/C(C)=C/C)C(=O)OC(CC)c1ccc(OC)c(OC)c1` (stereo not given): the Potency entry is “inactive”.

On to `Cc1ccccc1C#Cc1ccc(CCC(=O)O)cc1`, for which the Potency is 14.1 µM (active).

As for `C=C1C[C@]23C[C@H]1CC[C@H]2[C@@]1(C)CCC[C@@]2(C)C(=O)O[C@@H]([C@@H]3O)[C@@H]12`, the Potency entry was “inactive”.
